Results taken from PubChem BioAssay (NCI).
Compounds without any hit were thinned out: in the full panel of roughly 83,000, 20% have a hit.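 How to read the values: 0–100, growth inhibition (40 = 60% inhibited); 0, no net growth; -100 to 0, cell death (-40 = 40% of starting cells died; -100 = all dead).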 Unmarked numbers belong to inactive results. Active and inactive are the calls of the source. How the source made its calls: active means growth percent below 10; inactive means the rest.

Legend:
Test in all cases: NCI-60 one-dose screen, 48 h (100 = growth as untreated, 0 = no growth, -100 = all killed)
NCI-H23 lung = conditions: 10 µM unless noted
NCI-H226 lung = conditions: 10 µM unless noted
NCI-H322M lung = conditions: 10 µM unless noted
HOP-62 NSCLC = conditions: 10 µM unless noted
NCI-H460 lung = conditions: 10 µM unless noted
786-0 renal = conditions: 10 µM unless noted
MDA-MB-231 breast = conditions: 10 µM unless noted
SF-268 CNS = conditions: 10 µM unless noted
SF-539 CNS = conditions: 10 µM unless noted
M14 melanoma = conditions: 10 µM unless noted
HCT-15 colon = conditions: 10 µM
U251 CNS = conditions: 10 µM unless noted
UO-31 renal = conditions: 10 µM unless noted
SK-OV-3 ovarian = conditions: 10 µM unless noted
OVCAR-3 ovarian = conditions: 10 µM unless noted
MDA-MB-435 melanoma = conditions: 10 µM unless noted
SW-620 colon = conditions: 10 µM unless noted
MCF7 breast = conditions: 10 µM unless noted
HCT-116 colon = conditions: 10 µM unless noted
KM12 colon = conditions: 10 µM unless noted

SMILES	growth (NCI-H23 lung)	growth (NCI-H226 lung)	growth (NCI-H322M lung)	growth (HOP-62 NSCLC)	growth (NCI-H460 lung)	growth (786-0 renal)	growth (MDA-MB-231 breast)	growth (SF-268 CNS)	growth (SF-539 CNS)	growth (M14 melanoma)	growth (HCT-15 colon)	growth (U251 CNS)	growth (UO-31 renal)	growth (SK-OV-3 ovarian)	growth (OVCAR-3 ovarian)	growth (MDA-MB-435 melanoma)	growth (SW-620 colon)	growth (MCF7 breast)	growth (HCT-116 colon)	growth (KM12 colon)
CC(C)(O)/C=C/C(=O)[C@](C)(O)[C@H]1[C@H](O)C[C@@]2(C)[C@@H]3CC=C4[C@@H](C=C(O)C(=O)C4(C)C)[C@]3(C)C(=O)C[C@]12C	-40.1% (active)	-33.9% (active)	-20.1% (active)	-64.2% (active)	-20.8% (active)	-96.2% (active)	-25% (active)	-27.5% (active)	-53.6% (active)	-75.3% (active)	-52% (active)	-77.5% (active)	-54.6% (active)	5.63% (active)	-28.9% (active)	-52.1% (active)	-20% (active)	2.31% (active)	-53.5% (active)	-60.9% (active)
CCC(CO)NC1CCCCC1 (stereo not given)	87.5%	114%	97.2%	88.7%	100%	76%	58%	86.9%	17.7%	84.6%	76.4%	55.1%	66%	102%	100%	74.2%	34.6%	63.4%	26.8%	54.6%
CO[C@@H]1[C@H](OC(=O)NC(=O)CCl)CC[C@]2(CO2)[C@H]1[C@@]1(C)O[C@@H]1CC=C(C)C	64.1%	72.7%	59.8%	64.4%	23.5%	70.4%	79.9%	71.5%	87.6%	62%	30%	5.86% (active)	52.6%	93.7%	71.8%	62.6%	49.4%	26.9%	43.8%	36.3%
[O]=[Sn]([CH]1CCCCC1)[CH]1CCCCC1	-93.5% (active)	-74% (active)	-96.7% (active)	-91.8% (active)	-85.8% (active)	-97.6% (active)	-78.3% (active)	-98.9% (active)	-92.5% (active)	-88.6% (active)	-78.1% (active)	-85.2% (active)	-90.4% (active)	-98.2% (active)	-98% (active)	-88.4% (active)	-86.8% (active)	-88% (active)	-97.5% (active)	-94% (active)
ClCCN(CCCl)c1ccc(C=NCCc2c[nH]c3ccccc23)cc1	71.7%	-10.5% (active)	111%	73.1%	22.6%	63.4%	98.8%	72.2%	71.8%	91.6%	90.3%	72.6%	60.6%	81%	93.3%	110%	84.4%	56%	79%	101%
CC1(C)N=C(N)N=C(N)N1c1ccc(CCC(=O)Nc2cccc(S(=O)(=O)F)c2)cc1	63.8%	89%	79%	82.8%	27.7%	58%	104%	51.6%	39.4%	69.8%	81.9%	42.3%	85.2%	101%	114%	35.3%	52.3%	54.6%	41.3%	75%
O=[N+]([O-])c1ccccc1N1CCNCC1	96.4%	107%	96%	89.4%	109%	94.1%	114%	95.2%	99.8%	97.8%	105%	97.4%	84.6%	96%	101%	103%	104%	105%	101%	101%
COC1=CC(=O)OC(CCc2ccc3c(c2)OCO3)C1 (stereo not given)	121%	105%	132%	106%	103%	112%	114%	101%	103%	104%	103%	89%	101%	112%	122%	112%	102%	86.9%	106%	109%
CC1(C)N=C(N)N=C(N)N1c1ccc(CCCCc2ccc(Cl)cc2S(=O)(=O)F)c(Cl)c1	25.6%	30.6%	34.2%	33.4%	8.45% (active)	20.4%	27.4%	25.2%	19.6%	18%	22.4%	15.3%	60.7%	44.2%	25.2%	19.6%	11.9%	13.3%	14.9%	15.7%
N#Cc1ncc(/N=C/c2ccc(N(CCCl)CCCl)cc2)s1	58.2%	-19.1% (active)	121%	96.1%	22.7%	29%	94.5%	65.5%	40.7%	86.8%	50.6%	80.5%	34.8%	78.5%	78.5%	87.8%	79.4%	48.7%	71.6%	95.3%
CNc1ccc(C(=O)CC(O)CCC(C)C2OC(=O)CC(O)CC(=O)CC(O)CC(O)CC(O)CC(O)CC3(O)CC(O)C(C(=O)OC)C(CC(O[C@@H]4O[C@H](C)[C@@H](O)[C@H](N)[C@@H]4O)/C=C/C=C/C=C/C=C/C=C/C=C/C=C/C2C)O3)cc1 (stereo not given in full)	-54.5% (active)	-37.7% (active)	1.05% (active)	-25.9% (active)	3.55% (active)	-20.1% (active)	-0.509% (active)	-5.42% (active)	72.4%	-47.5% (active)	41.8%	23.8%	-58.6% (active)	2.49% (active)	-15% (active)	-1.58% (active)	37%	8.58% (active)	-16.4% (active)	7.61% (active)
Cc1ccc(C[As+](c2ccccc2)(c2ccccc2)c2ccccc2)cc1	-11.1% (active)	8.52% (active)	18.6%	9.44% (active)	2.34% (active)	13.5%	10.6%	24.1%	24.1%	4.54% (active)	75.9%	10.9%	69%	-4.76% (active)	13.9%	-10.3% (active)	11.9%	9.14% (active)	2.52% (active)	3.2% (active)
O=S(=O)(c1ccc(Cl)cc1)C(Cl)(Cl)Cl	40.6%	60.8%	75.2%	78.5%	80.4%	51.8%	42%	45.5%	33.8%	8.38% (active)	39%	52.1%	9.42% (active)	84.9%	-15.6% (active)	-14.8% (active)	24.4%	23.8%	42.2%	23.4%
O=C(CI)Nc1ccc(Br)cc1	32%	69.7%	95.4%	-62.7% (active)	95.3%	91.3%	44.2%	75.8%	95.8%	14.1%	1.13% (active)	-18.8% (active)	-82.3% (active)	101%	-78.7% (active)	52%	-86.7% (active)	32.4%	-69.9% (active)	88.1%
O=[As]c1ccc(C(=O)c2ccc(Oc3ccccc3)cc2)cc1 (stereo not given)	-77.5% (active)	-85.5% (active)	-79.1% (active)	-98.3% (active)	-31.9% (active)	-99.6% (active)	-98.4% (active)	-89.2% (active)	-98.4% (active)	-94.1% (active)	-78.3% (active)	-100% (active)	-84.6% (active)	-100% (active)	-93.9% (active)	-52% (active)	-82.6% (active)	-48.6% (active)	-99.2% (active)	-87.2% (active)
CN1CCN(C(=O)COc2ccc(/C=C3\CC4C5CC=C6CC(Cl)CCC6(C)C5CCC4(C)C3=O)cc2)CC1 (stereo not given)	71.2%	77.2%	85.7%	96.7%	17.2%	70.2%	75.2%	73.2%	93.6%	-13% (active)	54.4%	34.1%	99.9%	85.8%	76.1%	56.6%	40.4%	83.9%	34.6%	72.9%
